Screens: PubChem, National Center for Advancing Translational Sciences (NCATS)
BLM helicase inh – inhibitors of human Bloom syndrome helicase BLM; P54132; recombinant BLM DNA unwinding, fluorescence dequenching; Potency, µM (series often up to 56.1 µM), for inactives: top-dose activity change, negative = inhibition, most hits filed as inhibitors; actives 0.2% (n = 350,000);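 note: plate controls were vehicle for no effect and no enzyme for full effect; nearly all actives have a fitted effect of over 35% in size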
TDP1 block – TDP1 (human) enzyme inhibition; Q9NUW8; recombinant TDP1, AlphaScreen DNA substrate cleavage; Potency, µM (doses to about 130 µM), inactives show at the top dose activity change, negative = inhibition, hits mostly inhibitors; actives 0.28% (n = 350,000); AID 485290; note: nearly all actives have a fitted effect of over 40% in size
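Compounds were preincubated with Tdp1 (1 nM final) for 15 min at room temperature before substrate (15 nM final) started a 5 min reaction; beads (10 ug/ml final) were then added for 10 min before AlphaScreen detection.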
RECQ1 inh – inhibitors of human RECQ1 DNA helicase; RECQ1 DNA unwinding, red fluorescence kinetic read; Potency, µM (series often up to 57.3 µM), inactives show at the top dose activity, negative = inhibition, actives largely listed as inhibitors; actives 0.54% (n = 240,000);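 note: plate controls were vehicle for no effect and no enzyme for full effect; nearly all actives have a fitted effect of over 30% in size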
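50 nM RECQ1T1 preincubated 15 min with compound in Tris pH 8.0 buffer with MgCl2, DTT, Tween-20 and 2.5 ug/ml poly(dI-dC); started with 200 nM TAMRA/BHQ-2 forked duplex and 2 mM ATP. Unwinding read as fluorescence (525/598 nm), two reads 2 h apart.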
APE1 inh-1 – blocks human APE1 abasic DNA cleavage. recombinant APE1, TAMRA/BHQ-2 abasic DNA cleavage fluorescence. actives 0.35% (n = 350,000). AID 2517. Potency, µM (titrated, usually from 65.8 µM), for the others: at the highest dose activity change, negative = inhibition, hits mostly inhibitors. P27695;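 note: plate controls were vehicle for no effect and reference inhibitor for full effect; nearly all actives have a fitted effect of over 55% in size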
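Readout is kinetic fluorescence (ex 525, em 598 nm) from cleavage of 50 nM TAMRA/BHQ-2 THF abasic duplex by 0.75 nM APE1, compound added 15 min beforehand at RT.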
KAT2A inh – inhibitors of human GCN5L2 histone acetyltransferase. GCN5L2 HAT assay, ThioGlo1 CoA-SH fluorescence. Potency, µM (highest dose often 58.9 µM), for inactives: at the highest dose activity change, negative = inhibition, hits mostly inhibitors. actives 0.21% (n = 390,000). Q92830. AID 504327
Target sequence (Q92830 whole entry, looked up): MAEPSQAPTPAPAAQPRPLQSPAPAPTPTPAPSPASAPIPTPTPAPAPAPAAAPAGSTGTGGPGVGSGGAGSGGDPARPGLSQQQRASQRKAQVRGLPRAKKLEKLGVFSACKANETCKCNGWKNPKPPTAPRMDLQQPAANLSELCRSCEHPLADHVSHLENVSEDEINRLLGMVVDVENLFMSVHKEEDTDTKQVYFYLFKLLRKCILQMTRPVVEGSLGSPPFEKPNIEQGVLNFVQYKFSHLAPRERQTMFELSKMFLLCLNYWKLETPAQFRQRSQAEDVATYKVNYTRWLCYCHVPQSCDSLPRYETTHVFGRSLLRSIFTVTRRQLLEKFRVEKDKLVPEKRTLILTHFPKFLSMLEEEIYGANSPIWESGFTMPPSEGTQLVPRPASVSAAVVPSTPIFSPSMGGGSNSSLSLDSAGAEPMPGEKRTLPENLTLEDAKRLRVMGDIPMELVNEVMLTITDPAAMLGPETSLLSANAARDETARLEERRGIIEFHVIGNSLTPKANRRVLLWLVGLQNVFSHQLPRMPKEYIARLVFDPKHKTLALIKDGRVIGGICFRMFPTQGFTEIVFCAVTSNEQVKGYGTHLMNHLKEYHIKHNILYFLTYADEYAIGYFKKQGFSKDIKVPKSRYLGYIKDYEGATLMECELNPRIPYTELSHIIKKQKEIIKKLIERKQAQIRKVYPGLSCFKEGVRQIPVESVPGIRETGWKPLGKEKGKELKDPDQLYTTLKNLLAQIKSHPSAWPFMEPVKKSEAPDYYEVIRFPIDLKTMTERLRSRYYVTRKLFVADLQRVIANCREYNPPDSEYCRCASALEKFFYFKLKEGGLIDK
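Fluorescence readout, Ex340nm/Em540nm: ThioGlo1 (50uM final) reacts with free CoA thiol released as 20nM GCN5L2 acetylates H3(1-25) peptide (75uM) using acetyl-CoA (70uM). Compound and enzyme sat 15 min beforehand; 20 min room-temperature reaction.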
DNA dye displace – DNA dye displacement counter-screen activity; shares compounds with APE1 inh-1; DNA fluorescent dye displacement counterscreen, fluorescence; Potency, µM (top dose mostly 28.5 µM), without a hit: top-dose activity change, negative = inhibition, most hits filed as inhibitors; actives 7% (n = 480);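 note: loss of thiazole orange fluorescence as the dye is displaced from duplex DNA; 0% = ThO with dsDNA and no compound and -100% = ThO without dsDNA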
EndoIV counter – blocks E. coli endonuclease IV DNA cleavage; shares compounds with APE1 inh-1; E. coli Endo IV, fluorogenic AP-site DNA cleavage; Potency, µM (top dose mostly 27.1 µM), for the others: top-dose activity change, negative = inhibition, usual class: inhibitors; actives 4% (n = 560);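 note: plate controls were uninhibited enzyme wells for no effect and no enzyme buffer wells for full effect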
APE1 inh-2 – APE1 (human) endonuclease inhibition, confirmation; purified APE1, fluorogenic abasic-site DNA cleavage; AID 2572; actives 44% (n = 750); shares compounds with APE1 inh-1; Potency, µM (doses to about 57.1 µM), inactives show top-dose activity change, negative = inhibition, actives largely listed as inhibitors; note: nearly all actives have a fitted effect of over 30% in size
APE1 FP – displaces DNA from human APE1 in FP assay; shares compounds with APE1 inh-1; APE1 binding to TAMRA-labelled double-stranded DNA, fluorescence polarization displacement; Potency, µM (series often up to 28.5 µM), for inactives: at the top dose activity, negative = inhibition, actives largely listed as inhibitors; actives 7% (n = 480)
The depositor's hits bear a star; i = inactive; ? = inconclusive; . = not tested or not shown; ! = not confirmed by another sample; [ ] = another dose, or the depositor's remark. In the library only some 0.87% were active in any assay of this set; here they are far more common. Calls come from the whole dose curve; as a rule, active = well fitted curve in the direction sought with a large enough effect; inconclusive = small, poorly fitted or top-dose-only effect, or another doubt; inactive = no such curve, though single readings can be large; an effect the other way counts as inactive or inconclusive. Unless noted, % is set by controls: 0 for no effect and ±100 for the full control effect; potency is the fitted concentration of half-maximal effect.

SMILES	BLM helicase inh	TDP1 block	RECQ1 inh	APE1 inh-1	KAT2A inh	DNA dye displace	EndoIV counter	APE1 inh-2	APE1 FP
Cc1ccc(NCc2ccc(O)c3ncccc23)c(F)c1	.	0.9%	.	.	.	.	.	.	.
COc1ccccc1NCCC(=O)O	-0.1%	-6.8%	i	4.4%	-7.8%	.	.	.	.
CS(=O)(=O)Nc1ccc([N+](=O)[O-])cc1Oc1ccccc1	-3.8%	-4.8%	5.9%	-2.9%	?	.	-6.1%[57.1 µM]	?	.
CCOC(=O)Cc1cc(=O)n2[nH]c(-c3ccccc3)cc2n1	-10.7%	3.2%	-4.6%	-0.9%	0.6%	.	.	.	.
CCOc1ccc(/C=c2\sc3nc(-c4ccco4)nn3c2=O)cc1OCC	0.9%	-1.1%	i	15.7%	-1.7%	.	.	.	.
O=S1(=O)N=C(Oc2ccc3ccccc3c2)c2ccccc21	.	2.2%	.	.	.	.	.	.	.
Cc1nc(N=Nc2ccc(S(=O)(=O)O)cc2S(=O)(=O)O)c(COP(=O)(O)O)c(C=O)c1O	-4.0%	20µM*	-2.6%	31.6µM*!	?	.	-0.8%[57.1 µM]	-6.5%	.
CS(=O)(=O)Nc1cccc(-c2cc(F)c(S(=O)(=O)N3CCN(S(=O)(=O)c4ccc5c(c4)OCCO5)CC3)cc2F)c1	.	-4.5%	.	.	.	.	.	.	.
Cc1cc(C)c(C#N)c(SCC(=O)c2cccs2)n1	-11.6%	50.1µM*	i	?	0.7%	.	.	-23.1%	.
Cc1ccc(Cl)cc1NS(=O)(=O)c1cc2c(cc1Cl)CCC(=O)N2	.	1.7%	.	.	.	.	.	.	.
CC(=O)C1=C(c2ccccc2)NC(=S)NC1c1cc(Cl)c(OC(C)C)c(Cl)c1 (configuration not stated)	-8.9%	6.5%	-21.7%	-7.4%	-13.4%	.	.	.	.
Cc1ccccc1N1CCN(S(=O)(=O)c2nnc(NC(=O)c3ccc(C(C)C)cc3)s2)CC1	3.0%	5.2%	.	.	-4.4%	.	.	.	.
C[C@@H]1OC(OC2CC[C@@]3(C)C(CC[C@@]4(C)C3CC=C3C5CC(C)(C)CC[C@]5(C(=O)OC5OCC(O)[C@@H](O)[C@@H]5OC5O[C@@H](C)[C@H](O[C@H]6OC(CO)C(O)C(O)C6O)C(O)C5O)C(O)C[C@@]34C)C2(C)C)C(O)C(O)[C@H]1OC1OCC(O)C(O)[C@H]1O (some centres not stated)	0.3%	.	-16.7%	28.2µM*	-5.3%	-0.9%[57.1 µM]	0.0%[57.1 µM]	31.6µM*	7.5%[57.1 µM]
O=C1CCCC(O)=C1N=Nc1cccc(C(=O)O)c1	-1.8%	?	31.6µM*	10µM*	-26.0%	0.2%	79.1%	12.6µM*	-14.2%
Cc1cc2c(s1)c1cnn(Cc3ccccc3)c(=O)c1n2C	.	-0.6%	.	.	.	.	.	.	.
COc1ccc(Br)cc1/C=N/N1C(=O)CSC1=S	-2.8%	-0.1%	.	-7.3%	-20.8%	.	.	.	.
O=C(COC(=O)c1cc2c(s1)CCCC2)Nc1ccc(Cl)cn1	-1.9%	0.6%	-4.0%	3.0%	-3.8%	.	.	.	.
COCCN=c1scc(-c2ccco2)n1/N=C/c1ccc(O)c(O)c1O	10µM*	-1.2%	8.91µM*	8.91µM*	20µM*	11.2µM*	21.7%	4.47µM*	14.1µM*
CC[C@@H](C)[C@@H](N)C1=N[C@H](C(=O)N[C@@H](CC(C)C)C(=O)N[C@@H](CCC(=O)O)C(=O)N[C@@H](C(=O)N[C@@H]2CCCCNC(=O)[C@@H](CC(N)=O)NC(=O)[C@@H](CC(=O)O)NC(=O)[C@@H](Cc3cnc[nH]3)NC(=O)[C@@H](Cc3ccccc3)NC(=O)[C@@H]([C@H](C)CC)NC(=O)[C@@H](CCCN)NC2=O)[C@@H](C)CC)CS1	.	.	.	-5.3%	.	.	.	.	.
CCn1c(-c2ccc(C)cc2)n[nH]c1=S	-0.5%	4.9%	-5.3%	0.7%	-2.6%	.	.	.	.
CCN(CC)c1ccc(-c2nnc(SCC(=O)Nc3ccccc3C#N)n2-c2ccccc2)cc1	-12.3%	0.0%	-19.6%	?	-4.1%	4.1%	?	?	9.1%
NC(N)=NCCC[C@H](NC(=O)CNC(=O)c1ccccc1)C(=O)Nc1cc(C(F)(F)F)ccc1Cl	.	-3.2%	.	.	.	.	.	.	.
O=C(CNC(=O)c1ccccc1)OC(Cc1ccccc1)C(=O)Nc1cc(C(F)(F)F)ccc1Cl (configuration not stated)	.	-2.7%	.	.	.	.	.	.	.
O=C(O)C1C2C=CC(C2)C1C(=O)NCc1cccs1 (configuration not stated)	-2.8%	44.7µM*	i	?	0.4%	.	.	?	.
Cc1nc(N=Nc2ccc(C(=O)O)cc2)c(COP(=O)(O)O)c(C=O)c1O	.	14.1µM*	-0.5%	?	-15.4%	.	-9.7%[57.1 µM]	14.1µM*	.
SMILES	BLM helicase inh	TDP1 block	RECQ1 inh	APE1 inh-1	KAT2A inh	DNA dye displace	EndoIV counter	APE1 inh-2	APE1 FP
COc1cccc(C2c3c(ncn(-c4cccc(F)c4)c3=N)Oc3ccc4ccccc4c32)c1 (configuration not stated)	.	4.4%	.	.	.	.	.	.	.
O=C(O)c1cc(O)c2c(c1)C(=O)c1cc(O)cc(O)c1C2=O	-5.6%	.	?	25.1µM*	-18.2%	12.6µM*	?	14.1µM*	5.01µM*
CC(C)(C)c1ccc(Nc2nc(C#N)nc(NC3CCCC3)n2)cc1	.	-1.8%	.	.	.	.	.	.	.
COc1ccc2nc(N3CCCCC3)c(C#N)cc2c1	-8.6%	39.8µM*	-2.8%	-2.6%	-11.3%	.	.	?	.
NC(=O)c1oc2ccccc2c1NC(=O)c1nc2ccccc2s1	-12.6%	79.4µM*	-2.4%	-1.6%	-5.1%	.	.	?	.
O=c1c(O)c(-c2ccc(O)cc2)oc2cc(O)ccc12	-6.2%	14.3%	i	?	.	.	.	.	.
O=C1c2ccccc2C(=O)c2c([N+](=O)[O-])ccc(O)c21	-8.7%	.	4.1%	28.2µM*	-2.4%	?	-3.9%	14.1µM*	-18.9%
COc1ccc(-c2ccc(SCC(=O)Nc3nccs3)nn2)cc1OC	-0.5%	79.4µM*	i	9.8%	-14.3%	.	.	39.8µM*	.
O=S1(=O)N=C(Oc2cccc(-c3ccccc3)c2)c2ccccc21	.	2.3%	.	.	.	.	.	.	.
O=C(CSc1ccsc1[N+](=O)[O-])Nc1cccc(F)c1	-20.9%	.	?	?	-18.8%	?	17.8%	14.1µM*	-20.3%
O=c1c(O)c(-c2ccc(O)c(O)c2)oc2cc(O)ccc12	-26.2%	-8.3%	3.16µM*!	?	.	2.82µM*	231.8%[57.1 µM]	0.891µM*	5.7%[57.1 µM]
COc1ccc(N2C(=O)CSC2c2ccc(F)cc2)cc1 (configuration not stated)	-0.3%	.	.	-0.3%	-9.4%	.	.	.	.
COc1ccc2c(c1)c(=O)oc1cc(OCC(=O)NC3CCCCC3)ccc12	-14.1%	.	-13.4%	11.2µM*	-16.5%	-10.6%	-2.1%	5.62µM*	-29.5%
